AMA1-RON2 inh: AMA1-RON2 (P. falciparum) interaction inhibition | AlphaScreen AMA1-biotinylated RON2 peptide binding | Potency, µM (highest dose often 58.2 µM), hits mostly inhibitors | 360,000 tested, 0.2% active | AID 720542; also: nearly all actives have a fitted effect of over 45% in size
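AMA1 (3D7) with his tag at 25 nM final met compounds first, then biotinylated RON2 peptide at 25 nM; detection used donor plus acceptor beads, 10 µg/mL apiece, read by AlphaScreen after 30 min at room temperature.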
SARS PLP yeast: blocks SARS-CoV papain-like protease in a yeast assay; 330,000 tested, 0.19% active; S. cerevisiae expressing SARS-CoV PLpro, growth rescue; Potency, µM (top dose mostly 32.9 µM), hits mostly activators; calls by dose curve; also: nearly all actives have a fitted effect of over 55% in size
Pf growth 48h: P. falciparum growth inhibition at 48 hours (one generation) | AID 504832 | P. falciparum luciferase growth in erythrocytes, 48 h | 310,000 tested, 5.9% active | Potency, µM (titrated, usually from 28.7 µM), most hits filed as inhibitors
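Luciferase-expressing P. falciparum in infected erythrocytes (2% hematocrit, 0.1% parasitemia final) in RPMI 1640/0.5% Albumax were exposed to compound for 48 hours at 37 C, 5% CO2; growth read as luminescence.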
Pf growth 96h: inhibits malaria parasite growth, 96 h | 320,000 tested, 6.9% active | Potency, µM (doses to about 28.7 µM), most hits filed as inhibitors | P. falciparum luciferase reporter growth, 96 h
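P. falciparum expressing integrated firefly luciferase grown in erythrocytes (2% hematocrit, 0.05% parasitemia final) with compounds for 96 hours at 37 C, 5% CO2. Growth inhibition read as loss of luminescence after adding luciferase detection reagent.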
Of the large screens only hits and unclear results are named; the others gave an inactive call; ! = not confirmed by another sample. Only some compounds are listed: those with a hit (about 9.4% of all), similar ones and a draw of the others. Unless noted, calls follow the shape of the dose curve; as a rule, active = well fitted curve in the direction sought with a large enough effect; inconclusive = small, poorly fitted or top-dose-only effect, or another doubt; inactive = no such curve, though single readings can be large; an effect the other way counts as inactive or inconclusive.

CN(Cc1ccccc1)CC(O)COc1ccc(CNCCCOc2cccnc2)cc1 (centres undefined)	Pf growth 48h 2.08µM, Pf growth 96h inconclusive
Cn1nc(C(=O)Nc2cc(Cl)ccc2N2CCCC2)c2ccccc2c1=O	Pf growth 48h 11.7µM, Pf growth 96h 13.1µM
COc1ccc(NS(=O)(=O)c2ccc3oc(SC(C)C(N)=O)nc3c2)cc1 (centres undefined)	Pf growth 48h 2.3µM, Pf growth 96h 4.7µM
COc1ccc(C(CC(=O)O)NS(=O)(=O)c2ccc3c(c2)NC(=O)CO3)cc1 (centres undefined)	none
Cn1cccc1Cc1nnc(SCC(=O)Nc2ccccc2)n1-c1ccc(F)cc1	Pf growth 48h inconclusive
CCCCC(=O)NC(c1cccs1)c1cc(Cl)c2cccnc2c1O (centres undefined)	Pf growth 48h 0.74µM
COc1ccc(N2C(=O)[C@@H]3[C@H](C2=O)[C@H]2c4ccccc4C=CN2[C@@H]3C(=O)Nc2ccccc2)cc1	Pf growth 96h 9.3µM (no result: Pf growth 48h)
O=[N+]([O-])c1ccc(N/N=C2\CC3CC=CC23)cc1 (centres undefined)	none
COc1ccc(CCNC(=O)COc2ccc3c(C)cc(=O)oc3c2)cc1OC	Pf growth 96h 2.94µM
CC1/C(=N/O)CC(c2ccccc2)N(C)C1c1ccccc1 (centres undefined)	Pf growth 48h 13.1µM, Pf growth 96h inconclusive
CC(C)C[C@H]1CN([C@@H](CC(C)C)CN2CCC[C@H]2CN2C(=O)C(=O)NC[C@@H]2Cc2ccc(O)cc2)C(=O)C(=O)N1CC1CCCCC1	none (no result: SARS PLP yeast, Pf growth 48h, Pf growth 96h)
CC(C)(C)c1nc2c(C#N)c(-c3ccc(Cl)cc3)ccn2n1	Pf growth 96h inconclusive (no result: Pf growth 48h)
CC1(C)CC(=O)C=C(NCCc2ccccc2)C1	none
O=S1(=O)CCC(N=Nc2c(O)n(Cc3ccccc3)c3ccccc23)C1 (centres undefined)	Pf growth 48h inconclusive
COc1ccc(CCC(=O)Nc2nc(C)c(C(=O)N(C)C)s2)cc1	Pf growth 48h 7.38µM, Pf growth 96h inconclusive
Cc1cccc(C)c1Nc1c(-c2ccccn2)nc2ccccn12	Pf growth 48h inconclusive
COC(=O)NCC(c1cccnc1)N1CCN(c2ccccc2)CC1 (centres undefined)	none
COc1cc(CNC(=O)c2cnccn2)cc(OC)c1	none (no result: SARS PLP yeast, Pf growth 48h, Pf growth 96h)
O=C1c2ccccc2C(=O)N1CCCSc1nc2ccccc2o1	none (no result: Pf growth 48h)
COc1ccccc1N1CCN(Cc2cccc(OC)c2O)CC1	Pf growth 48h 7.4µM, Pf growth 96h inconclusive
CN(C)[C@@H]1C(=O)C(C(N)=O)=C(O)[C@@]2(O)C(=O)C3=C(O)c4c(O)cccc4[C@@](C)(O)C3C[C@@H]12 (some centres undefined)	AMA1-RON2 inh inconclusive, Pf growth 48h 7.4µM, Pf growth 96h 2.1µM (no result: SARS PLP yeast)
N#CC1=C(N)Oc2n[nH]c(-c3cccs3)c2C1c1cccs1 (centres undefined)	Pf growth 48h inconclusive
N#Cc1c(Cl)nc(N/N=C/c2ccccc2)c(Cl)c1Cl	Pf growth 96h 5.2µM
N#Cc1ccc(-n2c(-c3ccccc3)nnc2-c2ccccc2)cc1C#N	Pf growth 48h inconclusive
COc1ccc(NC(=O)c2sc3nc(N4CCOCC4)c4c(c3c2N)CC(C)(C)OC4)cc1	Pf growth 96h inconclusive
Cc1cccc(N2CCN(C(=O)CCC(=O)N3CC(C)Oc4ccc(C)cc43)CC2C)c1 (centres undefined)	Pf growth 48h 13µM
CCN(/N=C/C=C/c1ccccc1)c1cc(=O)n(C)c(=O)[nH]1	Pf growth 48h inconclusive, Pf growth 96h 7.38µM
O=C(CN1CCNCC1)Nc1ccccc1Cl	Pf growth 96h inconclusive (no result: Pf growth 48h)
NC(=O)c1ccsc1NC(=O)C1CC1	none
O=C(Nc1ccccc1Cl)c1cc(S(=O)(=O)N2CCCCC2)ccc1N1CCOCC1	Pf growth 48h 9.28µM, Pf growth 96h 5.86µM
CCOC(=O)c1c(CN2CCCCC2)n(C)c2ccc(OC)c(S(=O)(=O)c3ccccc3)c12	Pf growth 48h 10.4µM, Pf growth 96h 7.38µM
Cc1cc(-c2sccc2C)nc(-n2cccc2)n1	none
N#Cc1cnc(Sc2ccccc2)nc1	Pf growth 48h inconclusive, Pf growth 96h 0.033µM
CCCSc1nc(SCC(=O)NCc2ccccc2)c2c3c(sc2n1)COC(C)(CC)C3 (centres undefined)	Pf growth 48h inconclusive, Pf growth 96h 14.7µM
CCOC(=O)C1(C)CCCN1C(=O)c1ccc(OC)cc1 (centres undefined)	none (no result: SARS PLP yeast, Pf growth 48h, Pf growth 96h)
Cc1cc(NC(=O)CS(=O)(=O)c2cn(Cc3ccc(F)cc3)c3ccccc23)no1	Pf growth 96h 13µM (no result: Pf growth 48h)
O=C(CNc1cc(S(=O)(=O)N2CCCC2)ccc1OCC(F)(F)F)Nc1cccc(C(F)(F)F)c1	Pf growth 48h inconclusive, Pf growth 96h 13µM
CN(Cc1ccccc1)C(=O)CCC1CCN(C(=O)CC2=CCCCC2)CC1	Pf growth 48h inconclusive
O=C(O)c1cccc(NC(=O)c2cccc(S(=O)(=O)Nc3cccc([N+](=O)[O-])c3)c2)c1	none
CC(=O)Nc1ccc(Br)c2ccccc12	Pf growth 96h inconclusive
O=c1c(Cl)c(N2CCN(S(=O)(=O)c3ccc(F)cc3)CC2)cnn1-c1cccc(Cl)c1	Pf growth 48h 8.3µM, Pf growth 96h 6.6µM
COc1cc(C(=O)Nc2ccc(S(=O)(=O)Nc3cc(C)on3)cc2)cc(OC)c1OC	none
COC(=O)c1cc(NS(=O)(=O)c2ccc(N3CCOCC3)c(N)c2)cc(C(=O)OC)c1	SARS PLP yeast inconclusive, Pf growth 48h inconclusive, Pf growth 96h 4.15µM
CCN1CCN(c2ccc(S(=O)(=O)N3CCCCC3)cc2NC(=O)COc2ccc(Cl)c(C)c2)CC1	Pf growth 48h 4.7µM, Pf growth 96h inconclusive
COc1cnc(-c2ccccn2)nc1Sc1ccc(Cl)cc1	SARS PLP yeast inconclusive, Pf growth 48h 2.3µM, Pf growth 96h 1.7µM
CCN(Cc1ccccc1)c1ccc(/C=C(\C#N)c2ccccn2)cc1	Pf growth 96h inconclusive
COc1ccc2c(c1)C(c1ccc(C)o1)=NNC(c1ccccc1)=N2	Pf growth 48h inconclusive
Cc1ccc(N2CC(C(=O)N(C)CC(=O)Nc3ccc(Cl)c(C(F)(F)F)c3)CC2=O)cc1 (centres undefined)	Pf growth 96h inconclusive
CN(Cc1ccccc1)CC(O)COc1ccc(CNCc2ccc(Cl)s2)cc1 (centres undefined)	Pf growth 48h 5.86µM, Pf growth 96h inconclusive
CN(C)[C@@H]1C(=O)C(C(N)=O)=C(O)[C@@]2(O)C(=O)C3=C(O)c4c(O)cccc4[C@@](C)(O)[C@H]3[C@H](O)[C@@H]12	AMA1-RON2 inh 1µM, Pf growth 48h 13µM!, Pf growth 96h 3.8µM!
COCCN1C=C2C(=O)C(C)(OC(=O)C3CCCC3)C(=O)C(c3ccccc3)=C2C=C1CCCC(=O)OC (centres undefined)	Pf growth 96h inconclusive
CCCCN(C)CC(O)Cn1cc(/C=C/C(=O)c2ccc(OCC)cc2)c2ccccc21 (centres undefined)	Pf growth 48h 5.22µM, Pf growth 96h inconclusive (no result: AMA1-RON2 inh)
O=C(COc1cccc(C(F)(F)F)c1)Nc1ccc(S(=O)(=O)N2CCCCC2)cc1	Pf growth 48h inconclusive, Pf growth 96h 9.3µM (no result: SARS PLP yeast)
CCN(CC)S(=O)(=O)c1ccc(Cl)c(C(=O)NC)c1	none
CCOC(=O)N1CCN(c2nc3ccccn3c(=O)c2C=O)CC1	Pf growth 48h 0.294µM, Pf growth 96h 0.828µM
Cc1cccc(OCC(=O)Nc2nnc(S(=O)(=O)N3CCC(C)CC3)s2)c1	Pf growth 96h inconclusive
Cc1ccc(-n2c(Cc3cccn3C)nnc2SCC(=O)Nc2ccc3c(c2)OCO3)cc1	Pf growth 48h 14.7µM, Pf growth 96h inconclusive
CCN(/N=C/c1ccc(Cl)cc1)c1cc(=O)n(C)c(=O)[nH]1	Pf growth 96h inconclusive

Assay outcomes from PubChem BioAssay.
